Results from PubChem BioAssay AID1159580 (chemical genetic matrix, 2015).
Screen size: about 5,500 compounds; about 2,000 (36%) were called active. Roughly 18% stayed inconclusive and do not appear here. No stated cut-off is given here; in the data, active means normalized growth mostly below about 0.91 (no sharp cut-off); inconclusive means no clear call, values can overlap the other calls; inactive means mostly above about 0.92. This is one part of the list.

Assay: chemical genetic growth profiling, strain panel (AID 1159580);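 further: tested at 20 µM; growth read once vehicle control cultures reached saturation at 30 °C; 1 = growth at the plate median or of vehicle wells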
Conditions: S. cerevisiae deletion strains, growth OD

Measured: normalized growth

Cc1onc(-c2ccccc2)c1-c1ccc(S(N)(=O)=O)cc1
inactive: locus YAL013W, strain DEP1, stronger effect = lower value 0.995 | locus YAL021C, strain ccr4, stronger effect = lower value 1 | locus YAL026C, strain drs2, stronger effect = lower value 1.02 | locus YAL030W, strain snc1, stronger effect = lower value 1 | locus YBL061C, strain skt5, stronger effect = lower value 1 | locus YBR009C, strain hhf1, stronger effect = lower value 1.01 | locus YBR021W, strain FUR4, stronger effect = lower value 1 | locus YBR023C, strain chs3, stronger effect = lower value 1 | locus YBR171W, strain sec66, stronger effect = lower value 0.984 | locus YBR229C, strain ROT2, stronger effect = lower value 0.999 | locus YBR231C, strain swc5, stronger effect = lower value 1 | locus YBR279W, strain paf1, stronger effect = lower value 1 | locus YCL011C, strain gbp2, stronger effect = lower value 0.989 | locus YCL016C, strain dcc1, stronger effect = lower value 1.02 | locus YCL029C, strain bik1, stronger effect = lower value 0.995 | locus YCL061C, strain MRC1, stronger effect = lower value 0.993 | locus YCL069W, strain vba3, stronger effect = lower value 0.995 | locus YCR088W, strain abp1, stronger effect = lower value 0.996 | locus YDL005C, strain med2, stronger effect = lower value 0.996 | locus YDL035C, strain GPR1, stronger effect = lower value 1 | locus YDL040C, strain nat1, stronger effect = lower value 1 | locus YDL074C, strain BRE1, stronger effect = lower value 0.999 | locus YDL101C, strain DUN1, stronger effect = lower value 1 | locus YDL134C, strain PPH21, stronger effect = lower value 1.01 | locus YDL185W, strain tfp1, stronger effect = lower value 0.988 | locus YDL192W, strain arf1, stronger effect = lower value 0.997 | locus YDR001C, strain nth1, stronger effect = lower value 1.01 | locus YDR069C, strain doa4, stronger effect = lower value 1 | locus YDR101C, strain arx1, stronger effect = lower value 0.997 | locus YDR137W, strain rgp1, stronger effect = lower value 1.01 | locus YDR150W, strain NUM1, stronger effect = lower value 1.02 | locus YDR159W, strain sac3, stronger effect = lower value 1.01 | locus YDR162C, strain NBP2, stronger effect = lower value 0.993 | locus YDR195W, strain ref2 0.963 | locus YDR297W, strain sur2, stronger effect = lower value 1 | locus YDR318W, strain mcm21, stronger effect = lower value 0.998 | locus YDR334W, strain swr1, stronger effect = lower value 1.02 | locus YDR335W, strain msn5, stronger effect = lower value 0.997 | locus YDR388W, stronger effect = lower value 0.997 | locus YDR392W, strain spt3, stronger effect = lower value 1.01 | locus YDR502C, strain sam2, stronger effect = lower value 0.99 | locus YEL003W, strain gim4, stronger effect = lower value 1 | locus YEL037C, strain rad23, stronger effect = lower value 1 | locus YEL061C, strain CIN8 (second series), stronger effect = lower value 1.02 | locus YEL061C, strain CIN8, stronger effect = lower value 0.992 | locus YER015W, strain faa2, stronger effect = lower value 0.997 | locus YER016W, strain bim1, stronger effect = lower value 1.01 | locus YER110C, stronger effect = lower value 0.997 | locus YER111C, strain swi4, stronger effect = lower value 0.996 | locus YER155C, strain BEM2 (second series), stronger effect = lower value 1.01 | locus YER155C, strain BEM2, stronger effect = lower value 0.988 | locus YER167W, strain BCK2, stronger effect = lower value 1 | locus YFR010W, strain ubp6, stronger effect = lower value 0.999 | locus YGL078C, strain dbp3, stronger effect = lower value 0.995 | locus YGL086W, strain mad1, stronger effect = lower value 0.988 | locus YGL167C, strain pmr1, stronger effect = lower value 1.02 | locus YGL173C, strain kem1, stronger effect = lower value 1.01 | locus YGL227W, strain vid30, stronger effect = lower value 0.991 | locus YGL240W, strain doc1, stronger effect = lower value 1.01 | locus YGL248W, strain PDE1, stronger effect = lower value 1 | locus YGL253W, strain hxk2, stronger effect = lower value 0.999 | locus YGR078C, strain PAC10, stronger effect = lower value 0.989 | locus YGR135W, strain pre9, stronger effect = lower value 0.995 | locus YGR229C, strain SMI1, stronger effect = lower value 0.994 | locus YGR252W, strain gcn5, stronger effect = lower value 0.985 | locus YHR013C, strain ard1, stronger effect = lower value 1.01 | locus YHR027C, strain rpn1, stronger effect = lower value 1 | locus YHR030C, strain SLT2, stronger effect = lower value 1.01 | locus YHR079C, strain IRE1 (second series), stronger effect = lower value 0.998 | locus YHR094C, strain hxt1, stronger effect = lower value 0.995 | locus YHR129C, strain ARP1, stronger effect = lower value 1 | locus YHR142W, strain chs7, stronger effect = lower value 0.989 | locus YHR200W, strain rpn10, stronger effect = lower value 1 | locus YIL066C, strain RNR3, stronger effect = lower value 0.983 | locus YIL073C, strain SPO22, stronger effect = lower value 1.03 | locus YIL125W, strain kgd1, stronger effect = lower value 0.99 | locus YIR030C, strain dcg1, stronger effect = lower value 1 | locus YJL092W, strain hpr5, stronger effect = lower value 0.995 | locus YJL095W, strain BCK1 (second series), stronger effect = lower value 1.01 | locus YJL095W, strain BCK1, stronger effect = lower value 1.02 | locus YJL115W, strain asf1, stronger effect = lower value 0.998 | locus YJL129C, strain trk1, stronger effect = lower value 0.972 | locus YJL134W, strain LCB3, stronger effect = lower value 1 | locus YJL154C, strain vps35, stronger effect = lower value 1.01 | locus YJL164C, strain tpk1, stronger effect = lower value 1.01 | locus YJL166W, strain qcr8, stronger effect = lower value 1 | locus YJL168C, strain set2, stronger effect = lower value 0.998 | locus YJL187C, strain SWE1 (second series), stronger effect = lower value 1 | locus YJL187C, strain SWE1, stronger effect = lower value 0.996
